Results from PubChem BioAssay (NCI).
Where “and” joins values, the source holds several entries; their conditions need not be identical. Equal entries are not always repeated. The panel holds about 83,000 compounds, 20% with a hit somewhere; the sample as a whole holds those more often.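 Activity criterion: percent growth below 10, measured after cells in 96-well plates were exposed to a single compound concentration for 48 hours.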 Unmarked numbers belong to inactive results. Calls of active or inactive are those of the source.

What follows are compounds tested on MDA-MB-468 breast (assay: NCI-60 one-dose screen, 48 h (100 = growth as untreated, 0 = no growth, -100 = all killed)). Settings: 10 µM unless noted.

Row | Compound | growth
1 | O=c1c2cc(F)ccc2sc2c(Nc3ccncc3)nc3ccccc3c12 | 27.8%
2 | O=C(/C=C/c1ccc(F)cc1)Nc1cccc2cccnc12 | -19.1% (active)
3 | Cn1c(SCC(=O)c2ccc(Br)cc2)nc2ccccc2c1=O | 89.9%
4 | NC(=N\N=C/c1cccc([N+](=O)[O-])c1)/C(N)=N\N=C/c1cccc([N+](=O)[O-])c1 | 64.9%
5 | O=C(CCl)Oc1ccc(OC(=O)CCl)cc1 | 78.4%
6 | Cc1ccc2c(c1)C(C)Cc1c(Cl)ncnc1N2C (stereo not given) | -26.4% (active)
7 | O=C(CCl)c1ccc2c(c1)Nc1ccccc1S2 | 75.7% and 64.9%
8 | CCn1c(=S)sc2c(Nc3ccc(F)cc3)nc(-c3cccnc3)nc21 | 79.8%
9 | NC(=O)NC(=O)/C=C/C(=O)OCCCl | 88.5%
10 | Cc1ccc(S(=O)(=O)Nc2cccc(Cn3c(=O)[nH]c4ccc(Oc5ncccn5)cc4c3=O)c2)cc1 | 39.6%
11 | Cc1[nH]cnc1/C=C1\SC(N2CCCCC2)=NC1=O | 101%
12 | Cc1ccc(C(CC(=O)O)c2c(C)[nH][nH]c2=O)cc1 (stereo not given) | 101%
13 | Cc1nn(-c2nc3ccccc3[nH]2)c2c1C(c1ccc3c(c1)OCO3)CC(=O)N2 (stereo not given) | 47.7%
14 | CS(=O)(=O)c1ccc(-c2cc(-c3nnc(SCC(=O)Nc4ccc(C(=O)/C=C/c5ccc(Cl)cc5)cc4)n3-c3ccccc3)c3ccccc3n2)cc1 | 93.2%
15 | COc1cc2nc(N3CCC[C@@H](NC(=O)C4COc5ccccc5O4)C3)nc(N)c2cc1OC (stereo not given in full) | 108% and 103%
16 | O=C1Nc2ccccc2/C1=N/N=C/c1ccsc1 | 78.3%
17 | COc1ccc(/C=C/C(=O)O)cc1OC | 99.5% and 102%
18 | COc1ccc(CCN2CCCN3C2=Nc2ccccc2S3(=O)=O)cc1 | 5.24% (active)
19 | O=C(/C=C/c1ccc(Br)cc1)c1ccc(-n2cc(CN3CCN(c4cc5c(cc4F)c(=O)c(C(=O)O)cn5C4CC4)CC3)nn2)cc1 | 92.2%
20 | c1ccc(-c2nc(Nc3nccnn3)c3ccccc3n2)cc1 | 83.5%

Row | Compound | growth
21 | Cc1ccc(NC(=O)Cn2c(Br)nc3c2c(=O)n(C)c(=O)n3C)cc1 | 10.4%
22 | COc1ccc(-c2nc3c(ncc4ccc(=O)[nH]c43)s2)cc1 | 62.9%
23 | CC(C)(C)c1cc(O)c(C(C)(C)C)cc1O | 66.2%
24 | CCCCCCC/C=N/NC(=O)c1ccc(-n2cc(-c3ccccc3)nn2)cc1 | 82.6%
25 | Cn1c(=O)c2[nH]c(SCC(=O)Nc3ccc(C(=O)/C=C/c4ccccc4Cl)cc3)nc2n(C)c1=O | 76.4%
26 | COC(=O)c1c(C)nc(C)c2c1C(=O)C(Br)=C(NCCN1CCOCC1)C2=O | 83.4%
27 | COc1ccc(Cn2c(Br)c3c(c2-c2cc(OC)c(OC)c(OC)c2)CCc2sc(NC(=O)c4ccc(OC)cc4)nc2-3)cc1 | 98.8%
28 | COc1ccccc1N1C(=N)S/C(=C\c2ccc(OCc3ccccc3F)cc2)C1=O | 5.85% (active)
29 | CCCCN(CCCC)CCC(O)c1cc2ccc(C(F)(F)F)cc2c2cc(C(F)(F)F)ccc12 (stereo not given) | 39.6%
30 | CC1=C2[C@@H](CC1)[C@]1(C)O[C@@](C(C)C)(C[C@H]1OC(=O)CO)[C@H]2OC(=O)CCCc1ccccc1 | 88.3%
31 | NCCCNc1nc2ccccc2c2c(=O)c3cc(F)cc(Cl)c3sc12 | 73.4%
32 | FC(F)(F)c1cccc(Nc2nc(-c3ccccc3)nc3ncccc23)c1 | -21.7% (active)
33 | Cn1c(=O)c2c(ncn2CC[N+](C)(C)C)n(C)c1=O | 101%
34 | CCCCCCCCCCC(C[N+](C)(C)C/C=C/c1ccccc1)C(O)c1ccccc1 (stereo not given) | -69.4% (active)
35 | COc1ccc(C2CC(n3nnnc3-c3ccccc3)=NN2)cc1 (stereo not given) | 64.5%
36 | CS(=O)(=O)c1ccc(-c2nn(-c3ccccc3)cc2/C=N/NC(=O)c2ccncc2)cc1 | 99%
37 | Clc1ccc(-c2c3ccc(=[N+]4CCCCC4)cc-3oc3cc(N4CCCCC4)ccc23)cc1 | -87.4% (active)
38 | C=C(C)[C@@H]1CC[C@]2(C(=O)NCC(=O)O)CC[C@]3(C)[C@H](CC[C@@H]4[C@@]5(C)Cc6c([nH]c7ccccc67)C(C)(C)[C@@H]5CC[C@]43C)[C@@H]12 | 118%
39 | O=C(CSc1nc2ccccc2c(=O)n1CCc1ccccc1)Nc1ccc(S(=O)(=O)Nc2ccc(Cl)nn2)cc1 | 103%
40 | COc1ccc(-c2nnc(SCC(=O)N3CCN(c4cc5c(cc4F)c(=O)c(C(=O)O)cn5C4CC4)CC3)o2)cc1OC | 96.4%
